The values below come from PubChem BioAssay AID1345082 (National Center for Advancing Translational Sciences (NCATS), 2018).

“And” between values parts separate entries of the source, which are not always exact repeats. Identical values can stand only once. Out of some 94,000 compounds screened, about 4,000 (4.3%) were called active. Entries that show only a call come without a potency. About 29% were inconclusive and are not listed. The sample holds actives, similar compounds and a random draw of the others, so the mix is not that of the screen. Calls come from the whole dose curve; as a rule, active = well fitted inhibition curve with a large enough effect; inconclusive = small, poorly fitted or top-dose-only effect; inactive = no such curve, though single readings can be large or run the other way.
Potency is the fitted concentration of half-maximal effect.

This assay in a line: Cytotoxic Profiling in NIH 3T3 Cell Line of Diverse Libraries Using Quantitative High-Throughput Screening. Note: nearly all actives have a fitted effect of over 55% in size. Conditions: NIH 3T3 viability, CellTiter-Glo ATP luminescence, 48-72 h; series mostly up to 96.7 µM. The gist of the method: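 Viability of NIH 3T3 cells after 48 or 72 hr compound treatment at 37 °C was assessed by CellTiter-Glo, with luminescence imaged following a 10 min room-temperature step.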
(In general: In ATP-based viability assays light output follows the ATP content of the culture.)
With `CC1(CCCCc2ccccc2)COc2ccc(C(=O)N3CC[S+](=O)([O-])CC3)cc2N1` (centres undefined), the Potency result was “inactive”.
In the case of `COCC(=O)N[C@H]1CO[C@H]2[C@@H]1OC[C@@H]2Nc1nccc(C(C)(C)C)n1` it was “inactive”; in that of `COc1ccc(CC(=O)NC2CCN(Cc3ccc(-c4ccccc4OC)cc3)C2)cc1` (centres undefined), 31.6 µM (active); in that of `O=C(C1CCC1)N1CCC(C(=O)N2CCCC2c2ccco2)CC1` (centres undefined), “inactive”.
With `O=C(CN1C(=O)C(c2ccccc2)=NC12CCCC2)Nc1ccc2c(c1)OCCO2`, the Potency result is “inactive”.
In the case of `O=C(NCc1ccccc1)c1ccc2nc(-c3ccnc(Cl)c3)oc2c1`, the Potency entry was “inactive”.
With `Cc1cccc(CN2CCc3ncc(C(=O)NCc4ccccc4)n3CC2)n1` the figure was 89.1 µM (active); with `O=C(C1CCCCN1Cc1ccc(-c2cccs2)cc1)N1CCOCC1` (centres undefined), “inactive”; with `CN(CCc1ccccn1)[C@H]1[C@@H]2OC[C@@H](O2)[C@@H](NC(=O)Nc2ccc(F)cc2)[C@@H]1O`, “inactive”.
With `CC(C)Nc1ncc(C(=O)NC2CCCN(CCc3ccccc3)C2)cn1` (centres undefined) the entry was “inactive”; with `COc1cccc(NC(=O)c2cnc3n[nH]c(-c4ccc(OC)cc4C)c3n2)c1`, 50.1 µM (active); with `O=C1NC(=NC2CCCCC2)C2(CCCN([S+](=O)([O-])c3ccccc3)C2)N1c1cc(F)cc(F)c1` (centres undefined), “inactive”.
With `CC(C)NC(=O)C(C)[C@@H]1CC[C@@]2(C)CC[C@H](N[S+](C)(=O)[O-])[C@@H](C)[C@@H]2[C@H]1O` (some centres undefined) the entry was “inactive”; with `COC(=O)C1CCN(C(=O)CC[C@H]2CNC(=O)[C@@H]3[C@@H](CCN3Cc3cccs3)N2C)CC1`, “inactive”; with `O=C(NCc1nc(-c2cccc(F)c2)c(-c2ccccn2)[nH]1)[C@@H]1CCCN1`, “inactive”.
On to `Cc1ccc(Cl)cc1NC(=O)CN1C(=O)NC(c2ccc(Cl)cc2)C2=C1COC2=O` (centres undefined), for which the Potency is 35.5 µM (active).
In the case of `CC(C)c1ccc(CN2CCc3nc(N(C)C)[nH]c(=O)c3CC2)cc1` it was “inactive”; in that of `CCCCOC(=O)c1ccc(NC(=O)c2c(OC)cc(=O)n3c2CCCC3)cc1`, “inactive”.
As for `Cc1cc(C(=O)N[C@H](C)c2c(-c3ccc(F)cc3)noc2C(=O)O)nn1C`, the Potency entry is “inactive”.
With `O=C1CC(c2ccccc2)N(Cc2cn[nH]c2-c2ccc(F)cc2)CCCCCN1` (centres undefined) the figure was 39.8 µM (active); with `COC[C@@H]1CN(Cc2ccccn2)C[C@H]1C(=O)N(C)C`, “inactive”.
In the case of `O=C(NCc1ccc(C(F)(F)F)cc1)c1ccc2nnc(-c3ccc(C(F)(F)F)cc3)n2c1` it was 31.6 µM (active); in that of `CCc1noc(-c2cccn3c(CNC(=O)C(CC)c4ccccc4)nnc23)n1` (centres undefined), “inactive”.
With `CCOc1ccc2c(n1)CCN(C(=O)Nc1ccc(OC)cc1C)C2` the entry was “inactive”.
As for `Cc1ccccc1NC(=O)CN1C(=O)NC(c2ccccc2Cl)C2=C1COC2=O` (centres undefined), the Potency result is “inactive”.
`Cc1ccc(-c2cccc(CN3CCCC(NC(=O)c4ccc(C(F)(F)F)cc4)C3)c2)cc1Cl` (centres undefined): the Potency entry is “inactive”.
With `CC(NC(=O)c1ccc(CN2C(=O)NC3(CCOCC3)C2=O)cc1)c1ccccc1` (centres undefined) the entry was “inactive”; with `CC(=O)N1CCC(N[C@H]2C[C@@H](Cc3cc(CN(C)c4ccccc4)on3)C2(C)C)CC1`, 89.1 µM (active).
In the case of `COc1cccc(-c2ccc(CN3CCCC3C(=O)NCc3ccccc3Cl)cc2)c1` (centres undefined) it was 39.8 µM (active).
With `O=C1NCCCCCN(C(=O)NCCc2ccccc2)[C@H]2CCC[C@@H]12` the entry was “inactive”.
As for `CC(=O)NCCc1ncc(C)n1C1CCCCC1`, the Potency entry was “inactive”.
In the case of `O=C(Cc1ccsc1)NCC1CCCCC(=O)N1` (centres undefined) it was “inactive”; in that of `O=C(NCc1ccc(F)cc1F)c1nnn2c1COC(c1ccc(Br)cc1)C2` (centres undefined), “inactive”; in that of `Cn1nc(C2CCN(C(=O)c3cccc(Cl)c3)CC2)[nH]c1=O`, “inactive”.
With `O=C(C1CCCCC1)N1CCCC(n2cc(-c3nc(-c4ccccc4)no3)nn2)C1` (centres undefined) the entry was “inactive”; with `C[C@]1(CO)[C@H]2Cc3sc(NC(=O)C4CCC4)nc3[C@@H](CC(=O)N3CCCCC3)[C@]2(C)CC[C@H]1O`, “inactive”.
Take `O=C(NCCc1ccccc1)c1ccc2nnc(-c3cccc(C(F)(F)F)c3)n2c1`: the Potency was 39.8 µM (active).
With `O=C(O)[C@]12CCCN(Cc3ncc[nH]3)[C@@H]1CCN(Cc1ccncc1)C2` the entry was “inactive”; with `OC[C@@H]1O[C@H](CNC2CCOCC2)[C@H](N2CCc3ccccc3C2)[C@@H]1O`, “inactive”; with `O=C(NC1CCN(c2cc(-c3ccc(Cl)cc3)[nH]n2)C1)c1c[nH]c2ccccc12` (centres undefined), 39.8 µM (active).
As for `Cn1nc2n(c1=O)CCN(S(=O)(=O)c1ccc(C#N)cc1)CC2`, the Potency entry is “inactive”.
In the case of `O=C(NCC(F)F)[C@@H]1CCCN1c1nccc(Nc2ccccc2Cl)n1` it was “inactive”; in that of `O=C(NCC1CCOCC1)c1ccc2[nH]ccc2c1`, “inactive”; in that of `COc1ccc(-c2nc3ccncc3[nH]2)cc1`, 10 µM (active) and 17.8 µM (active).
With `O=C(Nc1ccccc1)N1CCC(C(=O)N2CCC(N3CCOCC3=O)CC2)CC1` the entry was “inactive”; with `COc1ccc(C(=O)N2CCCC2C(=O)N2CCCC2c2nc3ccncc3[nH]2)cc1` (centres undefined), “inactive”.
With `O=C(CCn1ccc(=O)[nH]c1=O)N1CCn2nc(Cc3ccccc3)cc2C1` the entry was “inactive”.
As to `O=C(NCc1ccc(F)cc1)C1CCN(c2nccc(Nc3ccccc3F)n2)CC1`, the Potency is 44.7 µM (active).
With `Cc1cc(Cn2cc3c4c(cccc42)[C@H](CC(C)C)N[C@H](C(=O)N2CCCCCC2)C3)no1` the figure was 31.6 µM (active).
In the case of `COc1ccccc1N1CCCc2ncc(C(=O)N3CCCC[C@@H]3c3ccccc3)cc21` it was 70.8 µM (active); in that of `Cn1c(=O)[nH]cc(CC(=O)N2CCCC(c3cccc(C(=O)O)c3)C2)c1=O` (centres undefined), “inactive”; in that of `O=C(CC1COCCN1)N1CCC(OCc2cccnc2)CC1` (centres undefined), “inactive”.
In the case of `COCc1nc(-c2ccc(OC3CNC3)cc2)no1` it was “inactive”; in that of `CS(=O)(=O)c1cnc(NCCN2CCOCC2)nc1C1CCCNC1` (centres undefined), “inactive”; in that of `Cn1cnc(S(=O)(=O)N[C@H]2CCN(C(=O)c3ccco3)[C@H](C(=O)N[C@@H](Cc3cccs3)C(N)=O)C2)c1`, “inactive”.
In the case of `COc1ccc(OCC2(C)COc3ccc(C(=O)Nc4cccnc4)cc3N2)cc1` (centres undefined), the Potency was 44.7 µM (active).
With `COCCNC(=O)C[C@@H]1C[C@H]2O[C@H](CNC3CCN(C)CC3)[C@@H](O)[C@H]2O1` the entry was “inactive”.
With `Cc1ccc(NC(=O)[C@@H]2CNC[C@H](C(=O)NCc3ccccn3)C2)cn1` the entry was “inactive”.
In the case of `O=C(NCc1ccc(F)c(F)c1)c1ccc2nnc(-c3cccnc3)n2c1` it was “inactive”; in that of `Cn1cc(CN2CC[C@H](c3nnc(-c4cccnc4)o3)C2)c2ccccc21`, “inactive”.
On to `COc1cccc(C(=O)Nc2ccc3c(c2)CN(Cc2ccc(OC)cc2OC)C(=O)CO3)c1`, for which the Potency entry was “inactive”.
In the case of `CCNC(=O)[C@@H]1C[C@@H](NC(=O)c2csc(C)c2CC)CN1C1CCCC1` it was “inactive”; in that of `CCOCCNC(=O)C1CCCCN1Cc1ccc(-c2cc(F)ccc2OC)cc1` (centres undefined), 39.8 µM (active); in that of `CCc1nc2nccc(-c3ccco3)n2n1`, “inactive”.
In the case of `COC(=O)[C@@H]1C[C@H](NC(=O)c2c(Cl)cccc2Cl)CN1C` it was “inactive”; in that of `CCc1nc(N(C)Cc2nccn2Cc2ccccc2)c2cnn(C)c2n1`, “inactive”.
On to `CNC(=O)[C@H]1C[C@H](Oc2ccccc2)CN1C(=O)c1cc(-c2ccccc2)n[nH]1`, for which the Potency result is “inactive”.
Regarding `COC(=O)CNC(=O)NC1CCN(C(=O)N2CC3CC(C2)[C@H]2CCCC(=O)N2C3)CC1` (some centres undefined), the Potency result was “inactive”.
In the case of `Cc1cc(=O)n(CC(=O)N2C[C@H](CO)C[C@H](CN(C)C)C2)nc1C` it was “inactive”; in that of `CC(C)(C)C(=O)N1CCCC1C(=O)N1CCC(N2Cc3ccccc3C2=O)CC1` (centres undefined), “inactive”; in that of `COc1ccc(CC(=O)N2CCC[C@@H]2C(=O)N2CCC(N3CCOC3=O)CC2)cc1`, “inactive”.
With `O=C1NCc2ccccc2CC12CCN(CC1CCCCC1)C2` (centres undefined) the entry was “inactive”; with `O=C(O)C[C@@H]1CCN(C(=O)C(=O)O)C[C@@H]1CC1=NCCc2cc(F)ccc21`, “inactive”.
With `O=C(Cc1ccc(F)cc1)N1CCOCC2(CN(Cc3ccccc3)C2)C1` the figure was 35.5 µM (active); with `Cc1noc(C2CC3(CCN(C(=O)c4cccnc4C)CC3)CN2C)n1` (centres undefined), “inactive”.
On to `Cn1ccnc1CN1CCCC(CCC(=O)Nc2ccccc2F)C1` (centres undefined), for which the Potency result was “inactive”.
With `COc1ccc(Nc2ccnc(N3CCC(C(=O)N4CCN(C(C)=O)CC4)CC3)n2)cc1` the entry was “inactive”.
In the case of `O=C(c1cccn1C1CC1)N1C[C@H](CO)C[C@H](CN2CCCC2)C1` it was “inactive”; in that of `CN1CCC(NC(=O)C2CCCN(S(=O)(=O)c3ccccc3)CCC(=O)NCC2)CC1` (centres undefined), “inactive”.
Consider `CN1c2cc(C(=O)Nc3ccc(F)cc3)ccc2C(=O)N2CCCCC21` (centres undefined), for which the Potency entry was “inactive”.
With `CCOc1ccc(NC(=O)C2(Cc3cccnc3)CCCCC(=O)N2)cc1` (centres undefined) the entry was “inactive”; with `O=C(NCCn1cnc2ccccc2c1=O)C1CC(=O)N(c2n[nH]c3ccccc23)C1` (centres undefined), “inactive”.
With `COC(=O)[C@@H]1Cc2c([nH]c3ccccc23)[C@H]2C[C@H](NCCNC(C)=O)C[C@@H](c3ccc(C)cc3)N21` the figure was 25.1 µM (active); with `C1CCC(COCCc2noc(C3CNC3)n2)C1`, 7.94 µM (active); with `Cc1ccc(F)cc1S(=O)(=O)N1CCn2c(nn(CC3CC3)c2=O)C1`, “inactive”.
With `CCCN1CCN(c2ccc(C(=O)N(C)Cc3ccc4ccccc4n3)cn2)CC1` the entry was “inactive”; with `Cc1cccc(-c2cccc(CN3CCC(NC(=O)Nc4ccccc4)CC3)c2)c1`, 12.6 µM (active); with `C=CCNC(=O)c1ccc2ccnn2c1`, “inactive”.
As for `CCCCC(=O)N1CCC(OC2CCN(S(C)(=O)=O)CC2)CC1`, the Potency entry was “inactive”.
With `CN(Cc1ccccc1)Cc1cn([C@H]2CO[C@H]3[C@@H]2OC[C@@H]3NS(C)(=O)=O)nn1` the entry was “inactive”; with `COc1ccc(-c2cc(-c3cccc4[nH]ncc34)cn3cncc23)cn1`, 14.1 µM (active).
With `COCc1nncn1C1CCN(C(=O)c2ccccc2F)CC1` the entry was “inactive”; with `Cc1cc(C)c(-c2nc3ncccc3[nH]2)[nH]1`, “inactive”; with `O=C(NCC1CC1)c1ccc2nnc(CC3CC3)n2c1`, “inactive”.
